# According to PubChem BioAssay (EPA / NIEHS):
# Inconclusive results are not listed. Calls of active or inactive are those of the source. The calls were made as follows, unless noted: active = hit-call score of the fitted dose curve at least 0.9, where 1 is the maximum; inconclusive = response in the unintended direction; inactive = score below 0.9.
# Columns and labels:
# [1] = ATG_TAL_CIS: Attagene CIS-FACTORIAL HepG2 Assay for human TAL Basal Promoter (AID 2282966; active = hit-call score of the fitted dose curve at least 0.9, where 1 is the maximum; inactive = score below 0.9;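 also: background control endpoint measuring basal TAL promoter reporter mRNA not a specific factor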); details: HepG2 Attagene cis-factorial TAL promoter reporter; actives raise or lower the signal
# Procedure, shortened: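 Basal-promoter background-control endpoint from a multiplexed HepG2 reporter panel. Cells were exposed 24 h, then reporter mRNA was read by RT-PCR/CE fluorescence and fitted in both directions relative to DMSO.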
# [2] = molecular target: Nuclear receptor subfamily 1 group I member 3 (Homo sapiens) (UniProt Q14994); experiment: ATG_CAR_TRANS: Attagene TRANS-FACTORIAL HepG2 Assay for human Constitutive Androstane Receptor (CAR) (AID 2282969); details: HepG2 Attagene TRANS-FACTORIAL CAR reporter;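 also: activators raise reporter mRNA above DMSO so AC50 marks induction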
# Procedure, shortened: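 Steps: transient transfection of HepG2 with multiple GAL4-UAS reporter units; 24 h compound incubation; RNA isolation, RT-PCR, 6-FAM primer extension, HpaI digest; capillary electrophoresis. Gain-of-signal relative to DMSO negative control.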
# [3] = molecular target: Estrogen receptor (Homo sapiens) (UniProt P03372); experiment: ATG_ERa_TRANS: Attagene TRANS-FACTORIAL HepG2 Assay for human Estrogen Receptor alpha (ERa) (AID 2282970); details: HepG2 Attagene TRANS ERa GAL4 reporter, mRNA
# Procedure, shortened: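 Gal4-fusion ERa transactivation, measured as reporter transcript level in transiently transfected HepG2 cells. Exposure 24 h; RT-PCR plus capillary electrophoresis with fluorescence detection.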
# [4] = molecular target: X-box-binding protein 1 (Homo sapiens) (UniProt P17861); experiment: ATG_Xbp1_CIS: Attagene CIS-FACTORIAL HepG2 Assay for human X-box Binding Protein 1 (XBP1) (AID 2282972; active = hit-call score of the fitted dose curve at least 0.9, where 1 is the maximum; inactive = score below 0.9); details: HepG2 XBP1 cis-element reporter, Attagene multiplex; actives raise or lower the signal
# Procedure, shortened: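 Human hepatoma HepG2, cis-element reporter system, 24 h treatment; mRNA quantified by RT-PCR/CE fluorescence; fit relative to DMSO.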
# [5] = ATG_GAL4_TRANS: Attagene TRANS-FACTORIAL HepG2 Assay for GAL4 (Internal Marker) (AID 2282976); details: HepG2 Attagene TRANS GAL4 internal marker reporter
# Procedure, shortened: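 Background-control readout: GAL4-UAS reporter transcript in transiently transfected HepG2 cells after 24 h compound exposure. Measured by RT-PCR, 6-FAM primer extension, HpaI digest and capillary electrophoresis; gain-of-signal fit versus DMSO.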
# [6] = molecular target: Glucocorticoid receptor (Homo sapiens) (UniProt P04150); experiment: ATG_GR_TRANS: Attagene TRANS-FACTORIAL HepG2 Assay for human Glucocorticoid Receptor (GR) (AID 2282978); details: HepG2 Attagene TRANS GR reporter, mRNA transcription;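 also: activators score as hits since higher reporter transcript over DMSO is fitted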
# Procedure, shortened: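 HepG2 transient transfection, multiple reporter units, GAL4-UAS under NR-GAL4 chimera control. 24 h treatment. Reporter mRNA by RT-PCR/CE fluorescence, DMSO as negative control.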
# [7] = molecular target: Oxysterols receptor LXR-alpha (Homo sapiens) (UniProt Q13133); experiment: ATG_LXRa_TRANS: Attagene TRANS-FACTORIAL HepG2 Assay for human Liver X Receptor alpha (LXRa) (AID 2282980); details: HepG2 Attagene TRANS reporter, LXRa transactivation
# Procedure, shortened: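 HepG2 cells transiently transfected with GAL4-UAS reporter units for chimeric NR-Gal4 proteins, exposed to chemicals for 24 h. Reporter mRNA quantified by RT-PCR and capillary electrophoresis; gain of signal fitted relative to DMSO.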
# [8] = ATG_M_06_TRANS: Attagene TRANS-FACTORIAL HepG2 Assay for M06 Transcription Factor (Internal Marker) (AID 2282983); details: HepG2 Attagene TRANS M06 internal marker reporter
# Procedure, shortened: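 mRNA levels of a reporter transcript, quantified as FAM fluorescence on capillary electrophoresis, served as readout. HepG2 cells expressing exogenous GAL4-chimera reporter constructs were exposed for 24 h. Gain of signal over DMSO was evaluated.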
# [9] = ATG_M_32_TRANS: Attagene TRANS-FACTORIAL HepG2 Assay for M32 Transcription Factor (Internal Marker) (AID 2282984); details: HepG2 Attagene TRANS M32 internal marker reporter
# Procedure, shortened: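 After 24 h dosing of transfected HepG2 cells, total RNA was reverse-transcribed, reporter sequences PCR-amplified, 6-FAM labelled by primer extension and HpaI-digested before capillary electrophoresis. Signal increase over DMSO was fitted.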
# [10] = molecular target: Nuclear receptor subfamily 4 group A member 2 (Homo sapiens) (UniProt P43354); experiment: ATG_NURR1_TRANS: Attagene TRANS-FACTORIAL HepG2 Assay for human Nuclear Receptor Related Protein 1 (NURR1) (AID 2282985); details: HepG2 Attagene TRANS reporter, mRNA readout
# Procedure, shortened: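 Chimeric NR-Gal4 fusion activity measured in HepG2 after 24 h treatment. Reporter transcripts detected by RT-PCR and capillary electrophoresis fluorescence; positive-direction curve fitting against DMSO.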
# [11] = molecular target: Transcriptional activator Myb (Homo sapiens) (UniProt P10242); experiment: ATG_Myb_CIS: Attagene CIS-FACTORIAL HepG2 Assay for human Myeloblastosis (Myb) Proto-Oncogene Transcription Factor (AID 2282986; active = hit-call score of the fitted dose curve at least 0.9, where 1 is the maximum; inactive = score below 0.9); details: HepG2 Attagene CIS-FACTORIAL Myb reporter transcription; actives raise or lower the signal
# Procedure, shortened: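 Multiplexed cis-reporter system in HepG2: transient transfection, 24 h treatment, mRNA readout by RT-PCR and capillary electrophoresis. Both increases and decreases are scored versus DMSO negative control.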
# [12] = molecular target: Nuclear respiratory factor 1 (Homo sapiens) (UniProt Q16656); experiment: ATG_NRF1_CIS: Attagene CIS-FACTORIAL HepG2 Assay for human Nuclear Respiratory Factor 1 (NRF1) Orphan Gene (AID 2282987; active = hit-call score of the fitted dose curve at least 0.9, where 1 is the maximum; inactive = score below 0.9); details: HepG2 NRF1 cis-element reporter, Attagene multiplex; actives raise or lower the signal
# Procedure, shortened: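 Endogenous factor activity was captured via cis-element-driven reporter transcripts in HepG2 cells. Following 24 h chemical treatment, transcripts were quantified by RT-PCR and capillary electrophoresis.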
# [13] = ATG_VDRE_CIS: Attagene CIS-FACTORIAL HepG2 Assay for human Vitamin D Receptor Element (VDRE) (AID 2282968; active = hit-call score of the fitted dose curve at least 0.9, where 1 is the maximum; inactive = score below 0.9); details: HepG2 VDRE cis-reporter transcription, actives raise or lower the signal
# Procedure, shortened: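 Steps: transfect HepG2 with multiple reporter transcription units; dose chemicals 24 h; isolate RNA; RT-PCR; label with 6-FAM primer extension; HpaI digest; capillary electrophoresis. Curves fitted both directions against DMSO.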
# [14] = molecular target: Steroid hormone receptor ERR1 (Homo sapiens) (UniProt P11474); experiment: ATG_ERRa_TRANS: Attagene TRANS-FACTORIAL HepG2 Assay for human Estrogen-Related Receptor alpha (ERRa) (AID 2282971); details: HepG2 Attagene TRANS reporter, ERRa transactivation
# Procedure, shortened: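 HepG2 cells transiently transfected with GAL4-UAS reporter units and chimeric NR-Gal4 constructs; after 24 hour compound incubation, reporter mRNA quantified by RT-PCR, fluorescent labelling and capillary electrophoresis, gain of signal versus DMSO.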
# [15] = molecular target: Oxysterols receptor LXR-beta (Homo sapiens) (UniProt P55055); experiment: ATG_LXRb_TRANS: Attagene TRANS-FACTORIAL HepG2 Assay for human Liver X Receptor beta (LXRb) (AID 2282981); details: HepG2 Attagene TRANS GAL4-LXRb reporter, mRNA
# Procedure, shortened: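 Measures induction of a Gal4-driven reporter transcript in HepG2 cells expressing an exogenous LXRb-Gal4 fusion. Cells are exposed to compound for 24 h before RNA isolation and RT-PCR with capillary electrophoresis detection.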
# [16] = ATG_M_19_TRANS: Attagene TRANS-FACTORIAL HepG2 Assay for M19 Transcription Factor (Internal Marker) (AID 2282974); details: HepG2 Attagene TRANS-FACTORIAL M19 internal marker reporter
# Procedure, shortened: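 Gain-of-signal in reporter mRNA, relative to DMSO, was scored from capillary electrophoresis fluorescence. HepG2 cells carried transiently transfected multiple reporter transcription units and were incubated with test chemicals for 24 h.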
# [17] = molecular target: Hepatocyte nuclear factor 4-alpha (Homo sapiens) (UniProt P41235); experiment: ATG_HNF4a_TRANS: Attagene TRANS-FACTORIAL HepG2 Assay for human Hepatocyte Nuclear Factor 4 alpha (HNF4a) (AID 2282982); details: HepG2 HNF4a transactivation reporter, mRNA readout
# Procedure, shortened: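 In this trans-factorial format, a chimeric HNF4a-GAL4 fusion drives a GAL4-UAS reporter in transfected HepG2 liver cells. After 24 h treatment, reporter mRNA induction is measured by RT-PCR with capillary electrophoresis, relative to DMSO.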
# [18] = molecular target: Estrogen-related receptor gamma (Homo sapiens) (UniProt P62508); experiment: ATG_ERRg_TRANS: Attagene TRANS-FACTORIAL HepG2 Assay for human Estrogen-Related Receptor gamma (ERRg) (AID 2282977); details: HepG2 Attagene TRANS reporter, ERRg transactivation;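 also: hits increase reporter signal over DMSO so potencies reflect activators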
# Procedure, shortened: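 Exogenous NR-Gal4 chimera activity measured as reporter transcript induction after 24 h in transiently transfected HepG2 cells. RNA reverse-transcribed, PCR-amplified, 6-FAM-labelled and resolved by capillary electrophoresis; increase over DMSO baseline.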
# [19] = ATG_TGFb_CIS: Attagene CIS-FACTORIAL HepG2 Assay for human Transforming Growth Factor (TGF) (AID 2282967; active = hit-call score of the fitted dose curve at least 0.9, where 1 is the maximum; inactive = score below 0.9); details: HepG2 Attagene CIS TGFb reporter, mRNA transcription; actives raise or lower the signal
# Procedure, shortened: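 Transient MRTU transfection of HepG2 (FuGene 6). Dose 24 h. TriZol RNA, oligo(dT) RT, PCR, 6-FAM primer extension, HpaI cut, CE. Bidirectional fit, DMSO = baseline.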
# [20] = molecular target: Bile acid receptor (Homo sapiens) (UniProt Q96RI1); experiment: ATG_FXR_TRANS: Attagene TRANS-FACTORIAL HepG2 Assay for Farnesoid X Receptor (FXR) (AID 2282979); details: HepG2 Attagene TRANS FXR-GAL4 reporter transcription;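 also: hits raise reporter mRNA above DMSO so AC50 marks FXR activation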
# Procedure, shortened: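 HepG2 cells were transiently transfected with GAL4-UAS reporters driven by chimeric NR-Gal4 proteins and dosed for 24 h. Reporter mRNA was quantified by RT-PCR, fluorescent labelling, HpaI digestion and capillary electrophoresis, with gain of signal scored versus DMSO.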
# Chain of Glucocorticoid receptor (Homo sapiens) (P04150 whole entry, looked up, the tested form may be a part): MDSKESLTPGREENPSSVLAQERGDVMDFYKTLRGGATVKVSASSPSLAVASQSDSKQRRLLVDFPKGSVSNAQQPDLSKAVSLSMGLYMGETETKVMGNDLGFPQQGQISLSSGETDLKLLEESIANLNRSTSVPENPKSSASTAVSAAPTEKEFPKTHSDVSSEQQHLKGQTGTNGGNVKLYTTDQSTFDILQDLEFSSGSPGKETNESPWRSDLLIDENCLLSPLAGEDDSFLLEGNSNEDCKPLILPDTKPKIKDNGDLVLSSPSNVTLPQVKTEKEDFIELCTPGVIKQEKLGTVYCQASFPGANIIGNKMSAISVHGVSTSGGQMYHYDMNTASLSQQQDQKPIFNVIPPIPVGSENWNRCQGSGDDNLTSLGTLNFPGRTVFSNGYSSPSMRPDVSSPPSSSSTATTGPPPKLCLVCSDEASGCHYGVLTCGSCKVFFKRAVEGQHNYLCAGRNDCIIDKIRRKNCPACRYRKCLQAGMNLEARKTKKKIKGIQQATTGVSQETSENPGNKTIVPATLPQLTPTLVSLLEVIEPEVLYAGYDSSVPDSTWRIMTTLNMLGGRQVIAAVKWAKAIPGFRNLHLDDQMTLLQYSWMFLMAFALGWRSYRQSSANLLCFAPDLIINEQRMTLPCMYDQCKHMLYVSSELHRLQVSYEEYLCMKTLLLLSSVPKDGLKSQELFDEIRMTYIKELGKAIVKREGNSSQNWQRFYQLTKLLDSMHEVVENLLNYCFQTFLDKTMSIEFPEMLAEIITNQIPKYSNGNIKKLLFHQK
# Chain of Oxysterols receptor LXR-beta (Homo sapiens) (P55055 whole entry, looked up, the tested form may be a part): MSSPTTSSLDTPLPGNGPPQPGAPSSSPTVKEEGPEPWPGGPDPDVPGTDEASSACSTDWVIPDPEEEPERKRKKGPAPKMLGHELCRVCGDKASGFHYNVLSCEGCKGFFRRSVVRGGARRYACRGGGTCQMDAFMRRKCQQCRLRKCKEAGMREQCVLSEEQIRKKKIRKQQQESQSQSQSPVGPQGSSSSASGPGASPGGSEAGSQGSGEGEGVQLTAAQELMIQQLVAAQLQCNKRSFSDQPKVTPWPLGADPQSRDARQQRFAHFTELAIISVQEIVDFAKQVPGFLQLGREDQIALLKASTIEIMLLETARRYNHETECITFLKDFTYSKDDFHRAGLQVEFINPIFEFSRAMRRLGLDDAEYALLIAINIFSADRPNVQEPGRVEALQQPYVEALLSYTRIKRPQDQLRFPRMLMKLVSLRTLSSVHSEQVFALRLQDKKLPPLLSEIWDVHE
# Chain of Transcriptional activator Myb (Homo sapiens) (P10242 whole entry, looked up): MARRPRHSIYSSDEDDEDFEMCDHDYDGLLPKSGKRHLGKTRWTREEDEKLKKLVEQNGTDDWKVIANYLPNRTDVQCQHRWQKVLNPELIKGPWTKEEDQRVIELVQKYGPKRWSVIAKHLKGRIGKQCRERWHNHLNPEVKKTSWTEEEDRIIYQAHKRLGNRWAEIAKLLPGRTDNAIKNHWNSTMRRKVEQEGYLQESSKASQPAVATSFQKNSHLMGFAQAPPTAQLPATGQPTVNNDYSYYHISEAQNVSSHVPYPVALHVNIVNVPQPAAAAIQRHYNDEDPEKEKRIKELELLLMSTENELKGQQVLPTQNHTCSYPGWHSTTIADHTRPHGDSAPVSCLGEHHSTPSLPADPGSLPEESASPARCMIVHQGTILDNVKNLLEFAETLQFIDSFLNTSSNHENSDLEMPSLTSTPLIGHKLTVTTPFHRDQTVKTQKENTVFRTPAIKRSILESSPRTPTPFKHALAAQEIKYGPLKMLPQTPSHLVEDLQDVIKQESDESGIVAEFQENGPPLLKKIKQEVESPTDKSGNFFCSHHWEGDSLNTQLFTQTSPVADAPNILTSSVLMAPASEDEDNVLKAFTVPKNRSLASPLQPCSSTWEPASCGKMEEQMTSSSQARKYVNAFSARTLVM
# Chain of Oxysterols receptor LXR-alpha (Homo sapiens) (Q13133 whole entry, looked up, the tested form may be a part): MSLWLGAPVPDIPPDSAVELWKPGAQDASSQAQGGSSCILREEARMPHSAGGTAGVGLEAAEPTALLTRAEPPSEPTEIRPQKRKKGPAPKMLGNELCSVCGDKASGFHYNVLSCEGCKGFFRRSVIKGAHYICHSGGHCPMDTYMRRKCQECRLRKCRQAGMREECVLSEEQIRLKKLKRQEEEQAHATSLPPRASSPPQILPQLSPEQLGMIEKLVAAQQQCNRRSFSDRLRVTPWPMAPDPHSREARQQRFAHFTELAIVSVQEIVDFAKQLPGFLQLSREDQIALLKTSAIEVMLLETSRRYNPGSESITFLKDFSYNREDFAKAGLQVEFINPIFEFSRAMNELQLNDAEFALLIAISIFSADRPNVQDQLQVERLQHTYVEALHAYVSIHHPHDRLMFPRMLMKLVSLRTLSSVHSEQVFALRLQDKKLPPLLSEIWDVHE
# Chain of Estrogen receptor (Homo sapiens) (P03372 whole entry, looked up, the tested form may be a part): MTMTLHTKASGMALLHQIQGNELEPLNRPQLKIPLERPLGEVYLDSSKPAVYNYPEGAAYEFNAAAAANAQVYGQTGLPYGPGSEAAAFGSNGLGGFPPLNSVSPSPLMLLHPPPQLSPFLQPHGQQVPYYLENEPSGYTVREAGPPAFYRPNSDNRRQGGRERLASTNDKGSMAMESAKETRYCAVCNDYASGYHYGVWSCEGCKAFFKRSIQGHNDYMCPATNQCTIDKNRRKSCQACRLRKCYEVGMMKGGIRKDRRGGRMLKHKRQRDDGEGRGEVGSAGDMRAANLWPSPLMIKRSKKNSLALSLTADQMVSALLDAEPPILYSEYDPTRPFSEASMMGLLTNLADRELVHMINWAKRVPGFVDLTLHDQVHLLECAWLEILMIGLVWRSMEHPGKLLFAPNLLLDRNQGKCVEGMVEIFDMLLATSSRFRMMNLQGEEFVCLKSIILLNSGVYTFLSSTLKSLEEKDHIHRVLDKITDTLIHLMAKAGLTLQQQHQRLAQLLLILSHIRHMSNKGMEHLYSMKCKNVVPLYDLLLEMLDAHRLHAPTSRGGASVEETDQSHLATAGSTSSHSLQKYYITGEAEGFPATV
# Chain of X-box-binding protein 1 (Homo sapiens) (P17861 whole entry, looked up): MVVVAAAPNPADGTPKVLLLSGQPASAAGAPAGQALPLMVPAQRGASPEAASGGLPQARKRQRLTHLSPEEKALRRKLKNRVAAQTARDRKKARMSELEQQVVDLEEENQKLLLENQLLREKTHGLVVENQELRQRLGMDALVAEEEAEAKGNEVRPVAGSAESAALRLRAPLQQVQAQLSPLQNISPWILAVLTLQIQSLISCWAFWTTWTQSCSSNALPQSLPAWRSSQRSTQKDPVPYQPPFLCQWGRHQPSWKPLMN
# Chain of Nuclear respiratory factor 1 (Homo sapiens) (Q16656 whole entry, looked up): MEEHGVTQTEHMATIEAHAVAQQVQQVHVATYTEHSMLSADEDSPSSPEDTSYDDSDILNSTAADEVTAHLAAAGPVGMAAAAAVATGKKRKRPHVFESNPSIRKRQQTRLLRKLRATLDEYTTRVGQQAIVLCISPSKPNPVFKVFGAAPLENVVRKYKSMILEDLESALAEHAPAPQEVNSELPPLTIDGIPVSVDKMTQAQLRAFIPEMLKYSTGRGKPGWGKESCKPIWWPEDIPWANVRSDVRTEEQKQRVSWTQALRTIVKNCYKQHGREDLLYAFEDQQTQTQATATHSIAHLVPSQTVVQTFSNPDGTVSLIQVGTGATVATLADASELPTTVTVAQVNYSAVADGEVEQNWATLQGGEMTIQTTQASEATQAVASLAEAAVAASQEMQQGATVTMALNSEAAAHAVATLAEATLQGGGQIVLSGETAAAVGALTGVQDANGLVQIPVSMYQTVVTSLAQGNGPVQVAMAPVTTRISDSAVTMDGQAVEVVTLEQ
# Chain of Hepatocyte nuclear factor 4-alpha (Homo sapiens) (P41235 whole entry, looked up, the tested form may be a part): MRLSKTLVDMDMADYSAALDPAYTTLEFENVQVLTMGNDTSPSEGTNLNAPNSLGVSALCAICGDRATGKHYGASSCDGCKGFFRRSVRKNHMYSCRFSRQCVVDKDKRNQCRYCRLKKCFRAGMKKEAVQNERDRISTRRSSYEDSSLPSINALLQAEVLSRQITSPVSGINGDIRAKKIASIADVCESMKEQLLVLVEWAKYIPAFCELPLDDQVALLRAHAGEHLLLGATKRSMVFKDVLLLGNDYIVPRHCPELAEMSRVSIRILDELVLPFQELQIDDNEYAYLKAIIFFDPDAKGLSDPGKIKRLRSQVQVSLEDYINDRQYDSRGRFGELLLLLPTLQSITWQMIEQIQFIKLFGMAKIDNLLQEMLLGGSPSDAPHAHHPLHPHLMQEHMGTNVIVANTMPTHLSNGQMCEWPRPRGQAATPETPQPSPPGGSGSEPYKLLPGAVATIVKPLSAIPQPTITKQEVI
# Chain of Nuclear receptor subfamily 4 group A member 2 (Homo sapiens) (P43354 whole entry, looked up, the tested form may be a part): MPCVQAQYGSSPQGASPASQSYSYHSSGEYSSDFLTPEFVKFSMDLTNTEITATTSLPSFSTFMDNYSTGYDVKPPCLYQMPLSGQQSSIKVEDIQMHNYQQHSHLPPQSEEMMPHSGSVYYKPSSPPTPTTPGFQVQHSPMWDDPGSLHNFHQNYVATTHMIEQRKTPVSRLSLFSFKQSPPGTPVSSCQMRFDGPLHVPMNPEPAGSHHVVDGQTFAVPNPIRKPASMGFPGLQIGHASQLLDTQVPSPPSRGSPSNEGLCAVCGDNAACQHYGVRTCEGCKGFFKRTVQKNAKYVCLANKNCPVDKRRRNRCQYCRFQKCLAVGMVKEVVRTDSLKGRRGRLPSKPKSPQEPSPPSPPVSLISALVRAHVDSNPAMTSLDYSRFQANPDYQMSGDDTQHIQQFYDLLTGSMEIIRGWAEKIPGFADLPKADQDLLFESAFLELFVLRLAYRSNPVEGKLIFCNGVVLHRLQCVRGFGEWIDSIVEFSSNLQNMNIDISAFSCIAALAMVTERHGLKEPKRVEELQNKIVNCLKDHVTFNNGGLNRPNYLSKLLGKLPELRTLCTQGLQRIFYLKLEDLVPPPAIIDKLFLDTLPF
structure (smiles),measurement,setting,value
CCCCCCCCCCCCCCCCCC#N,outcome,[1],inactive
same,outcome,[2],inactive
same,outcome,[3],inactive
same,outcome,[4],inactive
same,outcome,[5],inactive
same,outcome,[6],inactive
same,outcome,[7],inactive
same,outcome,[8],inactive
same,outcome,[9],inactive
same,outcome,[10],inactive
same,outcome,[11],inactive
same,outcome,[12],inactive
CCCCCCCOC(=O)CCC,outcome,[1],inactive
same,outcome,[13],inactive
same,outcome,[2],inactive
same,outcome,[3],inactive
same,outcome,[14],inactive
same,outcome,[4],inactive
same,outcome,[5],inactive
same,outcome,[6],inactive
same,outcome,[7],inactive
same,outcome,[15],inactive
same,outcome,[8],inactive
same,outcome,[10],inactive
same,outcome,[12],inactive
COC(=O)c1c(C)cc(O)c(C)c1O,outcome,[1],inactive
same,outcome,[13],inactive
same,AC50,[3],38.7 µM (active)
same,outcome,[4],inactive
same,outcome,[16],inactive
same,outcome,[5],inactive
same,outcome,[15],inactive
same,outcome,[8],inactive
same,outcome,[9],inactive
same,outcome,[12],inactive
CC(C)c1ccc2cc(C(C)C)ccc2c1,outcome,[1],inactive
same,outcome,[13],inactive
same,AC50,[3],13.7 µM (active)
same,outcome,[4],inactive
same,outcome,[6],inactive
same,outcome,[15],inactive
same,outcome,[17],inactive
same,outcome,[8],inactive
same,outcome,[10],inactive
same,outcome,[11],inactive
same,outcome,[12],inactive
CC(=O)OC1C2(C)CCC(C2)C1(C)C (centres undefined),outcome,[1],inactive
same,outcome,[3],inactive
same,outcome,[4],inactive
same,outcome,[6],inactive
same,outcome,[7],inactive
same,outcome,[15],inactive
same,outcome,[17],inactive
same,outcome,[8],inactive
same,outcome,[10],inactive
same,outcome,[12],inactive
NC(=O)NNC(N)=O,outcome,[1],inactive
same,outcome,[13],inactive
same,outcome,[4],inactive
same,outcome,[16],inactive
same,outcome,[18],inactive
same,outcome,[6],inactive
same,outcome,[7],inactive
same,outcome,[17],inactive
same,outcome,[9],inactive
same,outcome,[10],inactive
same,outcome,[11],inactive
same,outcome,[12],inactive
CCCCCCC(O)CO (centres undefined),outcome,[1],inactive
same,outcome,[19],inactive
same,outcome,[4],inactive
same,outcome,[20],inactive
same,outcome,[17],inactive
same,outcome,[8],inactive
same,outcome,[10],inactive
same,outcome,[11],inactive
same,outcome,[12],inactive
O=C1CCCC(=O)O1,outcome,[1],inactive
same,outcome,[13],inactive
same,outcome,[2],inactive
same,outcome,[4],inactive
same,outcome,[16],inactive
same,outcome,[15],inactive
same,outcome,[17],inactive
same,outcome,[8],inactive
same,outcome,[9],inactive
same,outcome,[11],inactive
same,outcome,[12],inactive
O=c1[nH]nc(-c2ccc([N+](=O)[O-])o2)o1,outcome,[1],inactive
same,outcome,[13],inactive
same,outcome,[2],inactive
same,outcome,[4],inactive
same,outcome,[16],inactive
same,outcome,[18],inactive
same,outcome,[6],inactive
same,outcome,[7],inactive
same,outcome,[15],inactive
same,outcome,[17],inactive
same,outcome,[8],inactive
same,outcome,[9],inactive
same,outcome,[11],inactive
same,outcome,[12],inactive
O=S(=O)(O)c1ccc2cc(O)c(S(=O)(=O)O)cc2c1,outcome,[1],inactive
same,outcome,[13],inactive
same,AC50,[4],172 µM (active)
same,outcome,[15],inactive
same,outcome,[9],inactive
same,outcome,[11],inactive
same,outcome,[12],inactive
